Test results published in the supplement of paper PMC10849652.
Targets with a hit are over-represented here; the source holds about 7,900 in all. About 0.6% of all pairs of compound and target were hits. Values without a mark were called inactive.

Chain of UniProt Q9H081 (Q9H081 whole entry, looked up): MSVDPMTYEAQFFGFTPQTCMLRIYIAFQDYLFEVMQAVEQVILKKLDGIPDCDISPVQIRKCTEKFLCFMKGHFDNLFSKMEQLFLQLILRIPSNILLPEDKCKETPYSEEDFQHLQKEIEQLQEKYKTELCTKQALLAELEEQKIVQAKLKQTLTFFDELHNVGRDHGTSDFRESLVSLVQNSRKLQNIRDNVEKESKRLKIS
Chain of UniProt Q8WUY8 (Q8WUY8 whole entry, looked up): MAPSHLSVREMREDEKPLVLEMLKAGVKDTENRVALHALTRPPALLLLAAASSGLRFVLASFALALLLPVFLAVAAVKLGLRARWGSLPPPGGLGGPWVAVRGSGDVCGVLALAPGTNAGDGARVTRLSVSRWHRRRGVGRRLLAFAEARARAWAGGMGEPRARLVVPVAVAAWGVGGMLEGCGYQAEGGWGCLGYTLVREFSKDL
Chain of UniProt Q8NBF2 (Q8NBF2 whole entry, looked up): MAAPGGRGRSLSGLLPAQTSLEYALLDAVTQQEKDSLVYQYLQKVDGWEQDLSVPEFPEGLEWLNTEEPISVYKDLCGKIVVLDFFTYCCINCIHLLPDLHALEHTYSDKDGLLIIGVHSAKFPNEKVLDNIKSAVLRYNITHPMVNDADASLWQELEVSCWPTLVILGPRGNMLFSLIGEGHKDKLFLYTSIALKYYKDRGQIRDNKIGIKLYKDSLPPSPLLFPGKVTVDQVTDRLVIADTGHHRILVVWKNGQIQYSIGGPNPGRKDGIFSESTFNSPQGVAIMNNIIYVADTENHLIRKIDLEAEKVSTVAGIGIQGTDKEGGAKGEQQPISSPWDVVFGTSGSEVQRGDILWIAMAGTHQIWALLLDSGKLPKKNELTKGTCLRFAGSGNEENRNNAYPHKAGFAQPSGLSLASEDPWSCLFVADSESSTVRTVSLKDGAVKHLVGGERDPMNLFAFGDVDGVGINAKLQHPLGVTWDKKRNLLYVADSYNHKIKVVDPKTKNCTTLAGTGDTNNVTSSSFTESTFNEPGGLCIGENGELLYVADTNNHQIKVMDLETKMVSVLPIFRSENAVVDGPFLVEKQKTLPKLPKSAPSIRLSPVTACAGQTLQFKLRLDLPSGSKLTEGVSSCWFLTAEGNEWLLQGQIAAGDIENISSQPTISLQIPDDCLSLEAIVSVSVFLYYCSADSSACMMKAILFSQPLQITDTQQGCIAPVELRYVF
Chain of UniProt O95169 (O95169 whole entry, looked up): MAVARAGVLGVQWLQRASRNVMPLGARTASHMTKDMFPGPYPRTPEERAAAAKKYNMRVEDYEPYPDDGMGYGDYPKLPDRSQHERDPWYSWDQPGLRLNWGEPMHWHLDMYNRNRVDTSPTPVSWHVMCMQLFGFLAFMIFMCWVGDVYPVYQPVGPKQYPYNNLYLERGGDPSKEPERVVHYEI
Chain of UniProt Q96BN8 (Q96BN8 whole entry, looked up): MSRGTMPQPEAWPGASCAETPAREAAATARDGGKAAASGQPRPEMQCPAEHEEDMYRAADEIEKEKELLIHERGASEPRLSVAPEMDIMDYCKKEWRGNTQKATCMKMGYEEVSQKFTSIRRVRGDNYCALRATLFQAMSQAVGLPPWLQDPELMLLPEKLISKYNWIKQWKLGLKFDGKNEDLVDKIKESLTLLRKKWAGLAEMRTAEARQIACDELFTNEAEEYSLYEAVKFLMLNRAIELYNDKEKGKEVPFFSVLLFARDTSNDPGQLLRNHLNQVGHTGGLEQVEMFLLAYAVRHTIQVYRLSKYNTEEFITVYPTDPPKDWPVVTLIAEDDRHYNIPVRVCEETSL
Chain of UniProt Q9BUK6 (Q9BUK6 whole entry, looked up): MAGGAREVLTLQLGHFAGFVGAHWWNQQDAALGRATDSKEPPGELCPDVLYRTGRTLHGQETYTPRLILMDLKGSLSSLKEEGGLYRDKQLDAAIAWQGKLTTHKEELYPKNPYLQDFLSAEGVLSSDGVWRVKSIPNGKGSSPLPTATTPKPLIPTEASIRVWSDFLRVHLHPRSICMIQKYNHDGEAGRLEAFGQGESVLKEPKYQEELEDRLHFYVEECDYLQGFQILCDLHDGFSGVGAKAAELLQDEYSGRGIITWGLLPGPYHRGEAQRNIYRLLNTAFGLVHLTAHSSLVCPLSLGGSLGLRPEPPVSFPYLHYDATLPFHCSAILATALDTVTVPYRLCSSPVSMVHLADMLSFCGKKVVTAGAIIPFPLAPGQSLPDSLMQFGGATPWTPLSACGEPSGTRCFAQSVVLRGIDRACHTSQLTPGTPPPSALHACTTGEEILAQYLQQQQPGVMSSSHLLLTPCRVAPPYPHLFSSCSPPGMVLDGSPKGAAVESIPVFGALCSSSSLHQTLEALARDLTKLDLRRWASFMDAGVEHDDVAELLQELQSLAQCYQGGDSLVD
Chain of UniProt Q5TFE4 (Q5TFE4 whole entry, looked up): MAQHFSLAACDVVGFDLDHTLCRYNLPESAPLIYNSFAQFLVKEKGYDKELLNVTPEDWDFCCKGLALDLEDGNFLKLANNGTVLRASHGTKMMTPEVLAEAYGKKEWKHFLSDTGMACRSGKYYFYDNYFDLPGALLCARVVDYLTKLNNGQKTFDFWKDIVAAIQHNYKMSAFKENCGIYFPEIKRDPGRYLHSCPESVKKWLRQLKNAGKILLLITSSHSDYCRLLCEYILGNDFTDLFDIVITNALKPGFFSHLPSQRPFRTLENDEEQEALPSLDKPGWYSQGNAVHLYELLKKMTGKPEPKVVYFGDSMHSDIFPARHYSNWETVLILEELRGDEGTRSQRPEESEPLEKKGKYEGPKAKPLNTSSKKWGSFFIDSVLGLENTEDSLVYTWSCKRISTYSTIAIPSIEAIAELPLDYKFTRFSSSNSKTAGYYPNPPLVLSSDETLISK
Chain of UniProt P03905 (P03905 whole entry, looked up): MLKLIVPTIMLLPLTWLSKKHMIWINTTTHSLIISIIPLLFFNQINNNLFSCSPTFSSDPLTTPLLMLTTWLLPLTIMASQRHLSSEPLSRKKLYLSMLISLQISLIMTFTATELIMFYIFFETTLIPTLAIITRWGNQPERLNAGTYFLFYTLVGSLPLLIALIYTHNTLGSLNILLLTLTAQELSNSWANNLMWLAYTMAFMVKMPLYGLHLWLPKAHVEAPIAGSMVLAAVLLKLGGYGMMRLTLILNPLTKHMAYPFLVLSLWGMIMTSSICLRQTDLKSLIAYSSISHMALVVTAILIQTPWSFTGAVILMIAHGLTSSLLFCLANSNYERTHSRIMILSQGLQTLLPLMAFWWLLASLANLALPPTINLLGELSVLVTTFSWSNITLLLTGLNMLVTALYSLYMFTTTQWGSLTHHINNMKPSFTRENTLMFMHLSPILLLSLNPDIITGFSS
Chain of UniProt P51948 (P51948 whole entry, looked up): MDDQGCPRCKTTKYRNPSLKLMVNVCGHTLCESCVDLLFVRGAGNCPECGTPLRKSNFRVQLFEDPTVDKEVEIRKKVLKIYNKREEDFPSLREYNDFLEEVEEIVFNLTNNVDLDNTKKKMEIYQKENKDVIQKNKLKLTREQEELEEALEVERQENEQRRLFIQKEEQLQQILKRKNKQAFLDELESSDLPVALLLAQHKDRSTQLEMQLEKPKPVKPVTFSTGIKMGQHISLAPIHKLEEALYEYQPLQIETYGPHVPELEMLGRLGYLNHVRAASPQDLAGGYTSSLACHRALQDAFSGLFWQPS
Chain of UniProt O75030 (O75030 whole entry, looked up): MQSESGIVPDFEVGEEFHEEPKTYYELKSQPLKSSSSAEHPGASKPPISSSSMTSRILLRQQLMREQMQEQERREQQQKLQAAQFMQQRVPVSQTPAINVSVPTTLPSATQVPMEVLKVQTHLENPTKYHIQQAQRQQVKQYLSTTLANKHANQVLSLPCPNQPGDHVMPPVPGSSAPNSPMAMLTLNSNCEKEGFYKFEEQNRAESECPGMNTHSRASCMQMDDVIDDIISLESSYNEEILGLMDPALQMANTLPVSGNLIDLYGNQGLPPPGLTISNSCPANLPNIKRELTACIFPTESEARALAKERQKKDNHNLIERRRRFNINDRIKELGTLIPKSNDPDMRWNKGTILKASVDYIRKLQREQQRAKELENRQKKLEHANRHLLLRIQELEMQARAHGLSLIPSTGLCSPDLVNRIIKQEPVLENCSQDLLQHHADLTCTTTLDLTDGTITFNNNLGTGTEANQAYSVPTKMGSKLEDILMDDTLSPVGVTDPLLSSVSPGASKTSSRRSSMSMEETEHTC
Chain of UniProt O60313 (O60313 whole entry, looked up): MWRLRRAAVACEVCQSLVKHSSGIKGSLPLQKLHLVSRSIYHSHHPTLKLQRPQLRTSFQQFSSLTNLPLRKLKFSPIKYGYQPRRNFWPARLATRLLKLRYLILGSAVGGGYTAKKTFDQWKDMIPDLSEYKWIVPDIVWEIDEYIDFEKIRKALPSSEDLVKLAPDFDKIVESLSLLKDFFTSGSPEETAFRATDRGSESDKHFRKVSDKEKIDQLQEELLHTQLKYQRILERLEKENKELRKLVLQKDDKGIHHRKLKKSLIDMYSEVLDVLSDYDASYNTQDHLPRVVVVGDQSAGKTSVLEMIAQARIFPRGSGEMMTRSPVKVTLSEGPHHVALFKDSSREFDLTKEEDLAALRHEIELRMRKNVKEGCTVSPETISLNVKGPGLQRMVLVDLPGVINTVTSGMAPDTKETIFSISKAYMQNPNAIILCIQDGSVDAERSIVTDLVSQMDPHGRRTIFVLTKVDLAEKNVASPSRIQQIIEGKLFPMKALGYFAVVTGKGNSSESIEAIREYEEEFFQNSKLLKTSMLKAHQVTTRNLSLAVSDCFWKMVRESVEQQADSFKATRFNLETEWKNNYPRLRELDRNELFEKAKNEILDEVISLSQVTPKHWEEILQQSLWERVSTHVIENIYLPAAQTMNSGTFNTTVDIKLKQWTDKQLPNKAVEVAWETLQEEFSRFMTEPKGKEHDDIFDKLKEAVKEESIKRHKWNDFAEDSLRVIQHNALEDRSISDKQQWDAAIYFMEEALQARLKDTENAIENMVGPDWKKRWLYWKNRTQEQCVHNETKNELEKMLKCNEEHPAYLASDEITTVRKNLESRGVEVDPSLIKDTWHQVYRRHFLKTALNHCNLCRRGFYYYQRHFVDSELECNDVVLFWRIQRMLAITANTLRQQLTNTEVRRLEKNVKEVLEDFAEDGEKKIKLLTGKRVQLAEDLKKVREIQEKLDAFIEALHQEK

Each target was assayed with c1cn2cc(-c3ccc4cn[nH]c4c3)nc(Nc3ccc(N4CCOCC4)cc3)c2n1 [entospletinib] (assay: log2 fold change, soluble protein after heating vs DMSO (PISA); higher = thermal stabilisation; K562 cells, 10 uM, 30 min; active = over 0.2 and 3.5 SD of the protein, either way, in both replicates (recomputed)).
Method in brief: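 K562 cells at 2×10^6 cells/mL were treated for 30 min with 10 μM compound, and aliquots were heated for 3 min over 48°C-58°C before pooling. Extraction used PBS with 0.5% NP-40 at 4°C, and soluble protein was the supernatant after 21,000xg for 90 min, measured by TMTpro 16plex LC-MS/MS with channel sums equalised. Thermal stability values, relative to control samples and from duplicates, are log2 fold changes.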
With MSANTD2 (UniProt Q6P1R3) the log2 fold change was -0.364.
NFATC3 (UniProt Q12968) gave a log2 fold change of 0.153.
Target MSH6 (UniProt P52701) has a log2 fold change of -0.053.
In the case of MYH11 isoform 2 (UniProt P35749), the log2 fold change was -0.047.
For MKNK1 (UniProt Q9BUB5), the log2 fold change was 0.01.
Work on MITF (UniProt O75030) yielded a log2 fold change of -0.085.
With MNAT1 (UniProt P51948) the log2 fold change was -0.065.
For MT-ND4 (UniProt P03905), the log2 fold change was 0.022.
Target MRPS27 isoform 2 (UniProt Q92552) has a log2 fold change of -0.029.
For NANS (UniProt Q9NR45), the log2 fold change was 0.025.
MSTO1 (UniProt Q9BUK6) showed a log2 fold change of -0.068.
In the case of NDUFA12 (UniProt Q9UI09), the log2 fold change was -0.025.
OPA1 isoform 2 (UniProt O60313) showed a log2 fold change of -0.008.
NOSIP (UniProt Q9Y314) showed a log2 fold change of -0.146.
NA, A0A494C071 showed a log2 fold change of -0.105.
With MIS12 (UniProt Q9H081) the log2 fold change was -0.003.
NAT14 (UniProt Q8WUY8) showed a log2 fold change of 0.007.
MSH2 (UniProt P43246) showed a log2 fold change of -0.006.
For MYL12B (UniProt O14950), the log2 fold change was -0.03.
For NT5DC1 (UniProt Q5TFE4), the log2 fold change was 0.039.
NDUFB8 (UniProt O95169) gave a log2 fold change of 0.067.
For NUP107 (UniProt P57740), the log2 fold change was -0.072.
Target OTULIN (UniProt Q96BN8) has a log2 fold change of 0.1.
NPC1 (UniProt O15118) gave a log2 fold change of 0.023.
Work on NUP85 (UniProt Q9BW27) yielded a log2 fold change of 0.005.
OSBP (UniProt P22059) was tested, and the log2 fold change was -0.013.
With MON1A (UniProt Q86VX9) the log2 fold change was 0.041.
OXSR1 (UniProt O95747) showed a log2 fold change of -0.058.
Target NHLRC2 (UniProt Q8NBF2) has a log2 fold change of 0.097.
NCAPG (UniProt Q9BPX3) gave a log2 fold change of 0.
Work on NUMA1 (UniProt Q14980) yielded a log2 fold change of 0.049.
NBN (UniProt O60934) showed a log2 fold change of 0.009.
OVCA2 (UniProt Q8WZ82) was tested, and the log2 fold change was -0.031.
For NIPSNAP2 (UniProt O75323), the log2 fold change was 0.092.
MRPS31 (UniProt Q92665) was tested, and the log2 fold change was 0.065.
